The source of these data is PubChem BioAssay (NCATS).

Values without a mark were called inactive. Activity calls are given as the source filed them. Calls come from the whole dose curve; as a rule, active = well fitted activation curve with a large enough effect; inconclusive = small, poorly fitted or top-dose-only effect; inactive = flat fitted curve, though single readings scatter.
Potency is the fitted concentration of half-maximal effect.

The assay in a line: Confirmation and Secondary Assay for Modulators of Hemoglobin Beta Chain Splicing at IVS2 654 locus (AID 910). For activation (splicing correction): % of control where 0% means no effect.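 Note: HeLa cells stably carrying EGFP split by mutant beta-globin IVS2-654 intron.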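 Note: potency of activators that raise GFP signal by restoring correct splicing.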 To be noted: HeLa EGFP-654 splicing reporter, GFP fluorescence, 48 h; series mostly up to 46.1 µM; activation (splicing correction): at the top concentration. From the text:
NIH Chemical Genomics Center [NCGC] NIH Molecular Libraries Screening Centers Network [MLSCN] MLSCN Grant: 1 X01 MH080684-01 PI Name: Dr. Ryszard Kole NCGC Assay Overview: Modulation of Alternative Splicing as Therapy Abnormal splicing is associated with a number of diseases, including cancer and genetic diseases such as cystic fibrosis, muscular dystrophy and beta-thalassemia. Alteration of disease associated splicing patterns provides a promising target for treatment. […] Mutations in the second intron of the b-globin gene at positions 654 or 705 are clinically relevant and cause mis-splicing which results in an out of frame gene product. […] EGFP-654 HeLa Cells as screen system. HeLa cell lines were stably transfected with a construct in which the EGFP (enhanced green fluorescent protein) cDNA was interrupted by the second intron of the beta-globin gene (IVS2-654). The ISV2 intron contains mutations which cause mis-splicing of EGFP and premature termination of EGFP which results in a nonfluorescent protein product. […] Expression of the transgene was driven by the CMV promoter. We concluded that a low molecular weight compound, which restored correct splicing of intron 2 would also generate functional EGFP protein, resulting in a fluorescent signal. Thus, the HeLa cells that express the EGFP-654 construct can be used for high throughput screening of a chemical library.
NCGC Assay Protocol Summary: Confirmatory Screening. Freshly thawed HeLa EGFP-654 cells were seeded in 5 ul of optimem media (Invitrogen) containing 2 % fetal calf serum (Hyclone) and 1x penicillin/streptomycin (Invitrogen) at a concentration of 500 cells per well in 1536-well plates. Cells were incubated overnight at 37C in 5% CO2. The next day, cells were treated with DMSO, 500 nM antisense ISV2 654 PNA control oligo, or library compound and allowed to grow at 37C in 5% CO2 for 2 days. The PNA oligo blocked the mutation site in the intron and allowed proper (wild type) splicing to occur, resulting in full length EGFP expression and also allowed for optimization of the assay parameters. Plates were read in the Acumen Explorer (TTP Labtech) using 488 nm laser excitation and 500-520 nm emission PMT filter in a 1 x 8 uM capture mode. Fluorescnet objects ranging in size from 5 to 250 uM were measured and the total peak GFP intensity for each well was used for data analysis. Keywords: Thalassemia, beta-thalassemia, beta-globin, EGFP, ISV2 654, ISV2 705, SSO, PNA, antisense, splicing, MLSMR, MLSCN, NIH Roadmap, qHTS, NCGC
As to `CC1OC(=O)C(C(C)C)NC(=O)C(C(C)C)OC(=O)C(C(C)C)NC(=O)C(C)OC(=O)C(C(C)C)NC(=O)C(C(C)C)OC(=O)C(C(C)C)NC(=O)C(C)OC(=O)C(C(C)C)NC(=O)C(C(C)C)OC(=O)C(C(C)C)NC1=O` (centres undefined), the “activation (splicing correction)” value was -7.25%.

As for `CC1CCCC(=O)CCC/C=C/c2cc(O)cc(O)c2C(=O)O1` (centres undefined), the “activation (splicing correction)” value is -2.43%.

As for `CN1C(=O)CCS(=O)(=O)[C@H]1c1ccc(Cl)cc1`, the “activation (splicing correction)” value was 3.13% [at 38.3 µM].

`CCN(CC)/[N+]([O-])=N/O`: the “activation (splicing correction)” value is 11.1%.

Take `Clc1ccc(COC(Cn2ccnc2)c2ccc(Cl)cc2Cl)c(Cl)c1` (centres undefined): the “activation (splicing correction)” value was -5.16%.

Regarding `O=c1c(O)c(-c2ccc(O)c(O)c2)oc2c(O)c(O)cc(O)c12`, the “activation (splicing correction)” value is 6.36%.

On to `CC[C@@]1(O)C(=O)OCc2c1cc1n(c2=O)Cc2cc3cc(O)ccc3nc2-1`, for which the Potency is 12.6 µM (active).

On to `C[N+](C)(C)CC(=O)[O-]`, for which the “activation (splicing correction)” value is 4.87%.

Consider `CN1CC(CO)=C[C@H]2c3cccc4[nH]cc(c34)C[C@H]21`, for which the “activation (splicing correction)” value was -1% [at 38.3 µM].

For `c1cncc(C2CCCCN2)c1` (centres undefined), the “activation (splicing correction)” value was 1.37% [at 38.3 µM].

For `CN1CCN(C(=O)O[C@@H]2c3nccnc3C(=O)N2c2ccc(Cl)cn2)CC1`, the “activation (splicing correction)” value was -2.29% [at 38.3 µM].

For the molecule `COC1C(O)C(C)O[C@@H](OC2CC[C@@]3(C)C4CC[C@]5(C)C(C6=CC(=O)OC6)CC[C@@]5(O)C4CC[C@@H]3C2)C1O` (some centres undefined), the “activation (splicing correction)” value is 0.0002% [at 38.3 µM].

Regarding `COc1cccc2c1cc([N+](=O)[O-])c1c(C(=O)O)cc3c(c12)OCO3`, the “activation (splicing correction)” value is 0.372%.

As to `Cc1ccc(C[N+](C)(C)C)o1`, the “activation (splicing correction)” value is 1.15%.

Consider `Oc1c(Cl)c(Cl)c(Cl)c(Cl)c1Cl`, for which the “activation (splicing correction)” value is -3.35% [at 38.3 µM].

`CC(C)=CCCC1(C)C=Cc2c(O)c3c(c(CC=C(C)C)c2O1)OC12C(=CC4CC1C(C)(C)OC2(C/C=C(/C)C(=O)O)C4O)C3=O` (centres undefined): the “activation (splicing correction)” value was 2.16% [at 38.3 µM].

On to `O=c1ccc2c(O)c3ccoc3cc2o1`, for which the “activation (splicing correction)” value is 5.3%.

Take `O=C(O)c1ccccc1-c1c2cc(Br)c(=O)cc-2oc2[c]([Hg])c(O)c(Br)cc12`: the “activation (splicing correction)” value is -6.87%.

As to `C=CC1CN2CCC1CC2C(O)c1ccnc2ccccc12` (centres undefined), the Potency entry was “inactive”.

On to `C[C@@]12CCC(OS(=O)(=O)O)C[C@@H]1CCC1C2CC[C@]2(C)C(=O)CCC12` (some centres undefined), for which the “activation (splicing correction)” value was -0.393% [at 38.3 µM].

As to `C=CCSSCC=C`, the “activation (splicing correction)” value was 8.72%.

`COc1ccc2c(c1)[nH]c1c(C)nccc12`: the “activation (splicing correction)” value was 25.1%.

As to `O=C(O)CF`, the “activation (splicing correction)” value was -0.663% [at 38.3 µM].

Consider `COc1ccc2c3c([nH]c2c1)C(C)=NCC3`, for which the “activation (splicing correction)” value was 16.2%.
